Test results: PubChem BioAssay AID1851 (National Center for Advancing Translational Sciences (NCATS), 2009)
About 5,700 (36%) of roughly 16,000 compounds were called active. Inconclusive results (about 24%) are left out. Calls follow the shape of the dose curve; as a rule, active = well fitted curve in the direction sought with a large enough effect; inconclusive = small, poorly fitted or top-dose-only effect, or effect the other way; inactive = no such curve, though single readings can be large or run the other way. Some of the results follow.

Target: Cytochrome P450 1A2 (Homo sapiens) (UniProt P05177)
Sequence (P05177 whole entry, looked up): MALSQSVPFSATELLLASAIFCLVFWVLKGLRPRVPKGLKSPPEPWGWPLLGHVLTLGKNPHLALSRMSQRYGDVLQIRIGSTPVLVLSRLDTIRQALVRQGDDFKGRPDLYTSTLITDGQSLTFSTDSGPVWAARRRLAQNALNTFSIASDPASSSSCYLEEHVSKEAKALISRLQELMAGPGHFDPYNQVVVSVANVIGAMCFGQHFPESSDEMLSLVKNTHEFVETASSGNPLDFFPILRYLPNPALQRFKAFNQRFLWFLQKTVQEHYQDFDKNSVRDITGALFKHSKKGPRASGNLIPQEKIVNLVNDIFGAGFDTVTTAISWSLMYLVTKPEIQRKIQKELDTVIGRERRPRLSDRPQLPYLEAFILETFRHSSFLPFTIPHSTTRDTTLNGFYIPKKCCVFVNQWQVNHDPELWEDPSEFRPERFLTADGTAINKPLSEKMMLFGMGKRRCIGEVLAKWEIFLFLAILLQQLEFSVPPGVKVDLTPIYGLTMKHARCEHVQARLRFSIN
Assay: Cytochrome panel assay with activity outcomes
Conditions: recombinant CYP, pro-luciferin dealkylation, luminescence, p450-cyp1a2; series mostly up to 57.1 µM; activity, negative = inhibition: at the top concentration
% is scaled to controls: 0 for no effect and ±100 for the full control effect.

Row | SMILES | activity, negative = inhibition | AC50
1 | Oc1ccc([C@H](O)[C@@H]2CCCCN2)cc1O | -3.47% [at 11.4 µM] (inactive) | 
2 | CC[C@]1(OC(=O)CN)C(=O)OCc2c1cc1n(c2=O)Cc2cc3ccccc3nc2-1 | -17.6% [at 2.29 µM] (inactive) | 
3 | O=S(=O)(c1ccccc1)N1CCCCC1c1cccnc1 (stereo unspecified) | -6.92% (inactive) | 
4 | CCOC(=O)c1[nH]c(C)c(C(=O)N2CCC3(CC2)OCCO3)c1C | -26.6% (inactive) | 
5 | CNC(C)Cc1ccccc1Sc1ccc(O)cc1 (stereo unspecified) | -2.13% (inactive) | 
6 | O=C(O)[C@@H]1[C@H](C(=O)O)[C@]2(Cl)C(Cl)=C(Cl)[C@@]1(Cl)C2(Cl)Cl | -14.5% [at 11.4 µM] (inactive) | 
7 | COC(=O)CN1CN(c2ccccc2)C2(CCN(Cc3ccc4ccccc4c3)CC2)C1=O | -20% (inactive) | 
8 | COc1ccc(NC(=O)N2CCCC3(CCN(C(=O)Oc4ccccc4)CC3)C2)cc1 |  | 12.6 µM (active)
9 | COc1cc2c(cc1OC)[C@H](C)NCC2 | -1.22% [at 25.6 µM] (inactive) | 
10 | Cc1noc(C)c1C(=O)N1CCC2(CCCN(CC(C)C)C2)CC1 | -17.1% (inactive) | 
11 | O=C(Oc1ccccc1)N1CCC2(CC1)CN(C(c1ccccc1)c1ccccc1)C2 | -14.2% (inactive) | 
12 | COC1(CS(=O)c2ccccc2)CCN(CCc2c[nH]c3ccc(F)cc23)CC1 (stereo unspecified) | -12.4% (inactive) | 
13 | CCCC(CCC)C(=O)O | -4.79% (inactive) | 
14 | N[C@H](CCl)C(=O)O | -4.47% (inactive) | 
15 | C[C@H]1CC[C@@]2(NC1)O[C@@H]1C[C@H]3[C@@H]4CC=C5C[C@@H](O)CC[C@]5(C)[C@@H]4CC[C@]3(C)[C@@H]1[C@@H]2C | -7.71% [at 25.6 µM] (inactive) | 
16 | CCCN(CCC)C(=O)Cc1c(-c2ccc(Cl)cc2)nc2c(Cl)cc(Cl)cn12 | -10.1% (inactive) | 
17 | CCCCCCN=Cc1c(O)n(C)c(=O)n(C)c1=O |  | 12.6 µM (active)
18 | Cc1ccc2cc3cc(C(=O)N4CCC5(CC4)OCCO5)oc3nc2c1 |  | 2.51 µM (active)
19 | NCCc1ccc(O)cc1 | -14.6% (inactive) | 
20 | CCOC(C(=O)OCCCN(CC)CC)(c1ccccc1)c1ccccc1 | -0.835% (inactive) | 
21 | CC(C)(C)NC[C@H](O)c1cc(Cl)c(N)c(Cl)c1 | -1.17% [at 25.6 µM] (inactive) | 
22 | O=C(O)[C@H]1CCN1 | 0.0533% (inactive) | 
23 | COc1c2c(cc3c1OCO3)CCN(C)C2 |  | 2 µM (active)

Row | SMILES | activity, negative = inhibition | AC50
24 | Cc1o[nH]c(=O)c1C[C@@H](N)C(=O)O | -5.8% (inactive) | 
25 | CN(C)CCCc1c[nH]c2ccccc12 | -12.5% [at 11.4 µM] (inactive) | 
26 | C[C@@H]1[C@@H]2Cc3ccc(O)cc3[C@@]1(C)CCN2CC1CC1 | -14.6% (inactive) | 
27 | ClCCNc1nc2ccc(Cl)cc2[nH]1 |  | 3.55 µM (active)
28 | c1ccc2c(N3CCNCC3)cccc2c1 |  | 10 µM (active)
29 | C#CCN(C)[C@H](C)Cc1ccccc1 |  | 12.6 µM (active)
30 | CCCN1CC[C@@H]2c3cc(O)ccc3CC[C@H]21 | -9.66% (inactive) | 
31 | Cc1cc(OCC(=O)OC(C)C)c2c3c(c(=O)oc2c1)CCCC3 |  | 3.55 µM (active)
32 | CCCN1CCC[C@H](c2cccc(C#N)c2)C1 | -12.2% (inactive) | 
33 | CC(C)N[C@@H](C)Cc1ccc(I)cc1 |  | 10 µM (active)
34 | CCN1C[C@]2(COC)CC[C@H](O)[C@@]34[C@@H]5C[C@H]6[C@@H](OC)[C@H]5[C@](O)(C[C@@H]6OC)[C@@](O)([C@@H](OC)[C@H]23)[C@@H]14 | 0.799% [at 25.6 µM] (inactive) | 
35 | Oc1ccc2c3c1O[C@@H]1c4[nH]c5c(c4C[C@@]4(O)[C@@H](C2)N(CC2CC2)CC[C@]314)C[C@]1(O)[C@@H]2Cc3ccc(O)c4c3[C@@]1(CCN2CC1CC1)[C@H]5O4 | -5.25% (inactive) | 
36 | Nc1nc2[nH]c(=O)cnc2c(=O)[nH]1 | 2.71% (inactive) | 
37 | O=C(Cn1ncc2ccsc2c1=O)N1CCC2(CC1)OCCO2 | -10% (inactive) | 
38 | NC(CCl)=N[C@H]1CN2CCC1CC2 | -4.08% [at 11.4 µM] (inactive) | 
39 | Cc1cc(C)c(-n2c(O)c(C=NCCN3CCOCC3)c(=O)[nH]c2=O)c(C)c1 |  | inactive
40 | CC(C)c1ccc(C(c2c(O)c3ccccc3oc2=O)c2c(O)c3ccccc3oc2=O)cc1 | -18.8% [at 2.29 µM] (inactive) | 
41 | CO[C@@H]([CH2][Hg])CN1C(=O)c2ccccc2S1(=O)=O.Cn1c(=O)c2nc[nH]c2n(C)c1=O | -22% [at 2.29 µM] (inactive) | 
42 | C=C(C)[C@H]1CC[C@]2(CO)CC[C@]3(C)[C@@H](CC[C@H]4[C@@]5(C)CC[C@@H](O)C(C)(C)[C@@H]5CC[C@@]43C)[C@H]12 | -6.53% [at 25.6 µM] (inactive) | 
43 | Cc1nc(-c2ccc(-c3ccc(C(=O)N4CCc5cc6c(cc54)C4(CCN(C)CC4)CO6)cc3)c(C)c2)no1 |  | inactive
44 | CCC[C@@](C)(COC(N)=O)COC(=O)NC(C)C | 0.255% [at 25.6 µM] (inactive) | 
45 | OC1(c2ccc(Cl)cc2)CCN(Cc2c[nH]c3ccccc23)CC1 |  | 31.6 µM (active)
46 | O=C(c1ccccc1F)c1cn(CC(=O)N2CCOCC2)c2ccccc12 | 0.466% (inactive) | 
